Reference: PubChem BioAssay AID1159580 (chemical genetic matrix, 2015)
Where “and” joins values, the source holds several entries; their conditions need not be identical. Equal values may be shown once. Screen size: about 5,500 compounds; about 2,000 (36%) were called active. Inconclusive results (about 18%) are left out. Rule as the data show it: active = normalized growth mostly below about 0.91 (no sharp cut-off); inconclusive = no clear call, values can overlap the other calls; inactive = mostly above about 0.92. Some of the results follow.

Test: chemical genetic growth profiling, strain panel (AID 1159580);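 also: tested at 20 µM; growth read once vehicle control cultures reached saturation at 30 °C; 1 = growth at the plate median or of vehicle wells; lower values mean less growth of the strain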
Settings: growth OD

Measured: normalized growth

O=C(O)CCCCCCCC(=O)O
inactive: S. cerevisiae deletion strains, locus YKL009W, strain mrt4, hits give low values 0.937 | S. cerevisiae deletion strains, locus YKL068W, hits give low values 1.01 | S. cerevisiae deletion strains, locus YKL085W, strain MDH1 (second series), hits give low values 1 | S. cerevisiae deletion strains, locus YKL085W, strain MDH1, hits give low values 1 | S. cerevisiae deletion strains, locus YKL160W, strain elf1, hits give low values 1.04 | S. cerevisiae deletion strains, locus YKL190W, strain CNB1, hits give low values 0.992 | S. cerevisiae deletion strains, locus YKR001C, strain vps1, hits give low values 0.981 | S. cerevisiae deletion strains, locus YKR026C, strain gcn3, hits give low values 1.01 | S. cerevisiae deletion strains, locus YKR091W, strain srl3, hits give low values 0.996 | S. cerevisiae deletion strains, locus YLL001W, strain dnm1, hits give low values 1.02 | S. cerevisiae deletion strains, locus YLL026W, hits give low values 0.995 | S. cerevisiae deletion strains, locus YLL041C, strain sdh2, hits give low values 0.993 | S. cerevisiae deletion strains, locus YLR027C, strain aat2, hits give low values 1.01 | S. cerevisiae deletion strains, locus YLR039C, strain RIC1, hits give low values 0.999 | S. cerevisiae deletion strains, locus YLR058C, strain SHM2, hits give low values 0.978 | S. cerevisiae deletion strains, locus YLR102C, strain apc9, hits give low values 0.99 | S. cerevisiae deletion strains, locus YLR113W, strain HOG1, hits give low values 0.966 | S. cerevisiae deletion strains, locus YLR221C, strain rsa3, hits give low values 1.01 | S. cerevisiae deletion strains, locus YLR258W, strain gsy2, hits give low values 1.02 | S. cerevisiae deletion strains, locus YLR262C, strain YPT6 (second series), hits give low values 0.981 | S. cerevisiae deletion strains, locus YLR262C, strain YPT6, hits give low values 0.949 | S. cerevisiae deletion strains, locus YLR268W, strain sec22, hits give low values 1.01 | S. cerevisiae deletion strains, locus YLR320W, strain mms22, hits give low values 1 | S. cerevisiae deletion strains, locus YLR330W, strain CHS5, hits give low values 0.995 | S. cerevisiae deletion strains, locus YLR342W, strain FKS1 (second series), hits give low values 1.03 | S. cerevisiae deletion strains, locus YLR342W, strain FKS1, hits give low values 1.01 | S. cerevisiae deletion strains, locus YLR357W, strain rsc2, hits give low values 1.05 | S. cerevisiae deletion strains, locus YLR370C, strain arc18, hits give low values 1.01 | S. cerevisiae deletion strains, locus YLR371W, strain rom2, hits give low values 0.991 | S. cerevisiae deletion strains, locus YLR384C, strain iki3, hits give low values 0.994 | S. cerevisiae deletion strains, locus YLR418C, strain cdc73, hits give low values 1.02 | S. cerevisiae deletion strains, locus YML016C, strain PPZ1, hits give low values 0.991 | S. cerevisiae deletion strains, locus YML032C, strain rad52, hits give low values 0.972 | S. cerevisiae deletion strains, locus YML120C, strain ndi1, hits give low values 1 | S. cerevisiae deletion strains, locus YML124C, strain tub3, hits give low values 0.991 | S. cerevisiae deletion strains, locus YMR058W, strain fet3, hits give low values 1.01 | S. cerevisiae deletion strains, locus YMR078C, strain ctf18, hits give low values 0.983 | S. cerevisiae deletion strains, locus YMR125W, strain sto1, hits give low values 1.03 | S. cerevisiae deletion strains, locus YMR129W, hits give low values 1.01 | S. cerevisiae deletion strains, locus YMR205C, strain PFK2, hits give low values 1.02 | S. cerevisiae deletion strains, locus YMR223W, strain ubp8, hits give low values 1 | S. cerevisiae deletion strains, locus YMR231W, strain pep5, hits give low values 1.01 | S. cerevisiae deletion strains, locus YMR263W, strain SAP30, hits give low values 0.984 and 1.01 | S. cerevisiae deletion strains, locus YMR307W, strain GAS1, hits give low values 1.12 | S. cerevisiae deletion strains, locus YNL067W, strain RPL9B, hits give low values 0.996 | S. cerevisiae deletion strains, locus YNL071W, strain lat1, hits give low values 1 | S. cerevisiae deletion strains, locus YNL128W, strain TEP1, hits give low values 0.976 | S. cerevisiae deletion strains, locus YNL153C, strain GIM3, hits give low values 0.986 and 1.02 | S. cerevisiae deletion strains, locus YNL175C, strain NOP13, hits give low values 1.01 | S. cerevisiae deletion strains, locus YNL183C, strain NPR1, hits give low values 0.945 | S. cerevisiae deletion strains, locus YNL197C, strain WHI3, hits give low values 1.01 | S. cerevisiae deletion strains, locus YNL209W, strain ssb2, hits give low values 1 | S. cerevisiae deletion strains, locus YNL224C, strain SQS1, hits give low values 1 | S. cerevisiae deletion strains, locus YNL233W, strain BNI4, hits give low values 0.994 | S. cerevisiae deletion strains, locus YNL248C, strain rpa49, hits give low values 1.04 | S. cerevisiae deletion strains, locus YNL250W, strain rad50, hits give low values 0.988 | S. cerevisiae deletion strains, locus YNL271C, strain bni1, hits give low values 0.992 | S. cerevisiae deletion strains, locus YNL298W, strain CLA4, hits give low values 0.926 | S. cerevisiae deletion strains, locus YNL307C, strain MCK1, hits give low values 0.992 | S. cerevisiae deletion strains, locus YNL322C, strain KRE1 (second series), hits give low values 1.04 | S. cerevisiae deletion strains, locus YNL322C, strain KRE1, hits give low values 0.992 | S. cerevisiae deletion strains, locus YNR049C, strain mso1, hits give low values 1.01 | S. cerevisiae deletion strains, locus YNR052C, strain pop2, hits give low values 0.974 | S. cerevisiae deletion strains, locus YOL006C, strain TOP1, hits give low values 1.02 | S. cerevisiae deletion strains, locus YOL012C, strain htz1 0.954 | S. cerevisiae deletion strains, locus YOL147C, strain pex11, hits give low values 1 | S. cerevisiae deletion strains, locus YOR001W, strain rrp6, hits give low values 1 | S. cerevisiae deletion strains, locus YOR061W, strain CKA2, hits give low values 0.973 | S. cerevisiae deletion strains, locus YOR069W, strain VPS5, hits give low values 0.998 | S. cerevisiae deletion strains, locus YOR070C, strain gyp1, hits give low values 1.02 | S. cerevisiae deletion strains, locus YOR080W, strain dia2, hits give low values 1.01 | S. cerevisiae deletion strains, locus YOR083W, strain WHI5 (second series), hits give low values 1.02 | S. cerevisiae deletion strains, locus YOR083W, strain WHI5, hits give low values 1 | S. cerevisiae deletion strains, locus YOR106W, strain vam3, hits give low values 1.03 | S. cerevisiae deletion strains, locus YOR136W, strain idh2, hits give low values 0.962 | S. cerevisiae deletion strains, locus YOR144C, strain elg1, hits give low values 0.993 | S. cerevisiae deletion strains, locus YOR184W, strain ser1, hits give low values 0.988 | S. cerevisiae deletion strains, locus YOR231W, strain MKK1, hits give low values 0.973 | S. cerevisiae deletion strains, locus YOR265W, strain rbl2, hits give low values 1.01 | S. cerevisiae deletion strains, locus YOR270C, strain vph1, hits give low values 1.1 | S. cerevisiae deletion strains, locus YOR290C, strain snf2, hits give low values 1.04 | S. cerevisiae deletion strains, locus YOR316C, strain cot1, hits give low values 0.985 | S. cerevisiae deletion strains, locus YPL051W, strain arl3, hits give low values 1.02 | S. cerevisiae deletion strains, locus YPL055C, strain LGE1, hits give low values 0.957 | S. cerevisiae deletion strains, locus YPL078C, strain atp4, hits give low values 1.03 | S. cerevisiae deletion strains, locus YPL106C, strain sse1, hits give low values 0.996 | S. cerevisiae deletion strains, locus YPL240C, strain hsp82, hits give low values 1.01 | S. cerevisiae deletion strains, locus YPL241C, strain CIN2, hits give low values 0.997 and 1.01 | S. cerevisiae deletion strains, locus YPL256C, strain CLN2, hits give low values 0.988 | S. cerevisiae deletion strains, locus YPR119W, strain clb2, hits give low values 0.987 | S. cerevisiae deletion strains, locus YPR141C, strain kar3, hits give low values 1 | S. cerevisiae deletion strains, locus YPR163C, strain tif3, hits give low values 0.987 | S. cerevisiae deletion strains, locus YPR167C, strain met16, hits give low values 0.99 | S. cerevisiae deletion strains, strain wtn01, hits give low values 0.983 | S. cerevisiae strains, strain wild type, hits give low values 0.999
